SMILES strings stand for the structures. About 970 (0.44%) of roughly 220,000 compounds were called active. No stated cut-off is given here; in the data, active means activation above about 27%; inactive means the rest. The entries come from a sample that favours actives as a whole.

Sequence of Neuropeptide Y receptor type 2 (Homo sapiens) (P49146 whole entry, looked up): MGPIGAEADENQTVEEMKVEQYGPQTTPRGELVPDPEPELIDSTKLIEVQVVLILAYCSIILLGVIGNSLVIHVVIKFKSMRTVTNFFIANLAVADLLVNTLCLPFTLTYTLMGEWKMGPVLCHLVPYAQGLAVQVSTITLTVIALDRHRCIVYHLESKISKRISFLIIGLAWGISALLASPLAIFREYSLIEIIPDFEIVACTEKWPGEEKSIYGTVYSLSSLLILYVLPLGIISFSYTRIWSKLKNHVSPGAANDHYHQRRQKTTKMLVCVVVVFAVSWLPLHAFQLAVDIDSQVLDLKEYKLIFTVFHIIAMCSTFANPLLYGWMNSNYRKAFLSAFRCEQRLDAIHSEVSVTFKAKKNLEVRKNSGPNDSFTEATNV

The assay addresses Neuropeptide Y receptor type 2 (Homo sapiens) (UniProt P49146). Description: human Y2 receptor positive modulation or activation – cell-based, primary screen (AID 1359).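 Further: cells stimulated with NPY near EC25 plus isoproterenol at EC100; 0% = vehicle plus submaximal agonist and 100% = vehicle plus saturating agonist.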 The following applies: cells expressing NPY-Y2, potentiator/agonist read-out; at 3.6 µM; stronger effect = higher value.
Take `COC(=O)c1ccc(COc2ccc(/C=N/NC(=O)C(=O)Nc3ccc(OC)cc3)cc2OC)o1`: the activation is -3.63% (inactive).

As for `CCCCc1cc2c(s1)CCCC/C2=N/O`, the activation is 5.62% (inactive).

Take `CC(C)(C)n1ncc2c(=O)n(Cc3ccc(Cl)cc3)cnc21`: the activation is -23.4% (inactive).

`COc1ccc2c(-c3ccccc3)cc(SCC(=O)N(C)C3CCS(=O)(=O)C3)nc2c1` (configuration not stated): the activation is 6.98% (inactive).

For `NC(=O)c1ccc(N2CCOCC2)nc1`, the activation is -10.3% (inactive).

On to `Oc1c(Cl)cc(Cl)c(Cl)c1Cc1c(O)c(Cl)cc(Cl)c1Cl`, for which the activation is 56.1% (active).

With `CS(=O)(=O)NCc1ccc(C(=O)NCc2ccccc2)cc1`, the activation was 10.7% (inactive).

As to `Cc1ccc(NC(=O)CC(=O)Nc2ccc(C)cc2)cc1`, the activation is -4.26% (inactive).

Consider `CN(C)CCCSc1ccccc1NC(=O)/C=C/c1ccccc1`, for which the activation was -11.2% (inactive).

Consider `O=C(NCC(O)c1ccc([N+](=O)[O-])cc1)C1CCCCC1` (configuration not stated), for which the activation is -6.08% (inactive).

Take `Cc1cccc(C)c1Nc1c(-c2ccccc2O)nc2ncccn12`: the activation was 56.5% (active).

Take `CCOC(=O)c1c(C)nn(-c2ncccc2NC(=O)CCC(=O)O)c1C`: the activation is 2.97% (inactive).

Turning to `N/C(=N\S(=O)(=O)c1cc(C(F)(F)F)cc(C(F)(F)F)c1)c1cccs1`, the activation was 46% (active).

Take `OC(COCC1COc2ccccc2O1)CN1CCN(c2ccc(F)cc2)CC1` (configuration not stated): the activation was 80.4% (active).

With `CCOC(=O)/C(=C\c1ccc([N+](=O)[O-])cc1)C(=O)c1cc(C(C)=O)c(Nc2ccccc2)s1`, the activation was -2.39% (inactive).

Take `CCCC1OC23CCCCC2C(C#N)(C#N)C1(C#N)C(=N)O3` (configuration not stated): the activation was 7.5% (inactive).

Take `O=C(c1c(Cl)cccc1Cl)N1CCN(c2cccc3[nH]ccc23)CC1`: the activation is 6.12% (inactive).

Take `CCNS(=O)(=O)c1ccc(NC(=O)Nc2cccc(C(F)(F)F)c2)cc1`: the activation is 24.5% (inactive).

Consider `O=C(Nc1cccc(S(=O)(=O)Nc2ccc(Cl)cc2)c1)c1ccc2c(c1)OCCO2`, for which the activation was 35% (active).

With `O=C(O)/C=C\C(=O)Nc1ccc(OCc2ccccc2)cc1`, the activation was -1.76% (inactive).

With `CCCCC(=O)Nc1cc(C)c2c(=O)oc3ccccc3c2n1`, the activation is 1.67% (inactive).

On to `CCOC(=O)c1c(NC(=O)C2CCN(S(=O)(=O)c3ccc(Cl)cc3)CC2)sc2c1CCCC2`, for which the activation was -5.8% (inactive).

For `Cc1cc(C)cc(OCC(=O)NCc2cc(C)nc3ccccc23)c1`, the activation is -3.92% (inactive).

As for `CCOC(=O)c1c(C)nc2c(c1C)c(=O)oc1ccccc12`, the activation is -26.5% (inactive).

With `CN(C)S(=O)(=O)c1ccc(NC(=O)COC(=O)Cn2[nH]c(=O)c3ccccc3c2=O)cc1`, the activation is -2.17% (inactive).

Regarding `CCOC(=O)C(Sc1ncc(C#N)c(N)n1)C(C)C` (configuration not stated), the activation was 41.9% (active).

`CN(C)S(=O)(=O)c1ccc(NC(=O)COC(=O)c2n[nH]c3ccccc23)cc1`: the activation was 32.2% (active).

For the compound `COc1ccc(Cc2n[nH]c(=S)n2NC(=O)Nc2ccc(C)cc2)cc1`, the activation is 7.41% (inactive).

Consider `CC(C)(C)CC(C)(C)NCC(O)COCCOc1ccc(Br)cc1` (configuration not stated), for which the activation was -6.14% (inactive).

As to `Cc1oc2cc([N+](=O)[O-])c(O)c([N+](=O)[O-])c2c1C(=O)c1ccc(Br)cc1`, the activation is 8.73% (inactive).

`O=C(Nc1nc2ccc([N+](=O)[O-])cc2s1)c1ccncc1`: the activation was 17.8% (inactive).

With `C/C(=C\c1ccco1)CN1CCC(N2CCC(C(=O)N3CCOCC3)CC2)CC1`, the activation is -15.1% (inactive).

For `CCC(=O)N1CCC(C(N)=O)(N2CCCCC2)CC1`, the activation is -10.4% (inactive).

Take `CN(CCO)Cc1csc2ccc(Br)cc12`: the activation is -20.4% (inactive).

Take `COc1cc(NC(=S)NCc2ccc(S(N)(=O)=O)cc2)cc(OC)c1`: the activation is 4.03% (inactive).

As for `C/C=C/C=C/C(=O)OCC(=O)Nc1ccc(Cl)cc1`, the activation was -15.7% (inactive).

Turning to `O=C1c2ccccc2C(=O)c2c1cccc2N1CCN(Cc2ccccc2)CC1`, the activation was 48.8% (active).

`Cc1ccc(S(=O)(=O)N2CCN(C(=O)COC(=O)c3c(C)noc3C)CC2)c(C)c1`: the activation is -1.02% (inactive).

For the compound `CC(O)CNCCOc1cccc(Oc2ccccc2)c1` (configuration not stated), the activation was -22.6% (inactive).

Consider `CCOc1ccc(C(=O)NC2CCN(CC(=O)NCc3cccs3)CC2)cc1`, for which the activation was 13.5% (inactive).

Turning to `COC(=O)c1ccc(NC(=O)Nc2ccc(C)cc2)cc1`, the activation was 99.2% (active).

As for `CSCC(=O)N1CCCC(C(=O)c2cc(F)ccc2F)C1` (configuration not stated), the activation was 0.81% (inactive).

On to `COc1ccc2c(c1)C(SCC(=O)NCc1ccccc1)CC(C)(C)O2` (configuration not stated), for which the activation is 15.7% (inactive).

`Cc1coc2c(O)cc3c(c12)OC1(N2CCCCC2)C(=O)NCCCC31` (configuration not stated): the activation was 93% (active).

On to `C#CCOCCOCCOCCNc1nc(N2CCN(C(=O)C(Cc3ccc(O)cc3)n3cc(C(N)CC(C)C)nn3)CC2)nc(N2CCN(C(=O)C(Cc3ccc(O)cc3)n3cc(C(N)C(C)CC)nn3)CC2)n1` (configuration not stated), for which the activation is -7.8% (inactive).

Consider `CC(C)NC(=O)NNc1c(Cl)cncc1Cl`, for which the activation is -6.55% (inactive).

On to `O=C(NCCc1ccccn1)c1cc(-c2ccc(Cl)cc2)nc2ccccc12`, for which the activation was -15.9% (inactive).

With `Cc1c(C(=O)NCCCc2ccccc2)cccc1[N+](=O)[O-]`, the activation was 2.52% (inactive).

As to `O=C(NCc1ccccc1)c1ccc(S(=O)(=O)Nc2cccc(C(F)(F)F)c2)cc1`, the activation was 47.4% (active).

For the compound `CN(C)Cc1c(O)ccc2occ(C(O)c3ccccc3)c12` (configuration not stated), the activation was 92.7% (active).

With `CCS(=O)(=O)N1CCCC(C(=O)NCc2ccc(C)cc2)C1` (configuration not stated), the activation was 13% (inactive).

For the compound `Cc1c(Cl)cccc1NC(=O)CSc1ccc(-c2cccnc2)nn1`, the activation is 2.4% (inactive).

On to `O=C(Nc1nncs1)c1ccccc1NS(=O)(=O)c1cccs1`, for which the activation is -3.36% (inactive).

Regarding `O=C(NC(Cc1c[nH]c2ccccc12)C(=O)N/N=C/c1ccc(Br)cc1)c1cccs1` (configuration not stated), the activation was 17.2% (inactive).

Consider `CC1CCCCC1NC(=O)/C(C#N)=C/C=C/c1ccccc1[N+](=O)[O-]` (configuration not stated), for which the activation is -5.09% (inactive).

Regarding `COc1ccc(CC(=O)NCc2nnc(SCC(=O)Nc3ncc(C)s3)n2C)cc1`, the activation was -1.91% (inactive).

On to `CN(C)c1ccc(CNC23CN4CN(CN(C4)C2)C3)cc1`, for which the activation is 8.96% (inactive).

As to `CCN(CC)CC(=O)c1c[nH]c2ccc(OC)cc12`, the activation is 0.4% (inactive).

As to `CCOc1ccc(S(=O)(=O)N(CC(=O)NCC(F)(F)F)Cc2ccco2)cc1`, the activation was -4.11% (inactive).

As for `COc1ccc2[nH]c(=S)cc(C)c2c1`, the activation was -28% (inactive).

With `O=C(Nc1cccc(-c2nc3ccccc3[nH]2)c1)c1ccc(C(=O)Nc2cccc(-c3nc4ccccc4[nH]3)c2)cc1`, the activation was 0.29% (inactive).

Regarding `CC(=O)c1c(C)[nH]c(C(=O)COC(=O)c2cccc(S(=O)(=O)N(C)c3ccccc3)c2)c1C`, the activation was 10.4% (inactive).

With `COC(=O)c1cc(N2CCNCC2)nc2ccccc12`, the activation was 17% (inactive).

As for `CC(C)(C)OC(=O)N/N=C/c1ccc(C(=O)O)cc1`, the activation was 10% (inactive).

Take `COc1ccc(C2c3c(C)nn(-c4ccccc4)c3NC(=O)N2c2ccccc2)cc1` (configuration not stated): the activation was 11.1% (inactive).

On to `COc1ccc(N2C(=O)C(CC(=O)Nc3ccc(F)cc3)N(CCc3cccs3)C2=O)cc1` (configuration not stated), for which the activation is 4.57% (inactive).

Regarding `COc1ccc2nc(Nc3nc4ccc(NC(C)=O)cc4s3)sc2c1`, the activation is -3.69% (inactive).

On to `Cc1cccc(OCC(O)CN2CCN(CCN3C(=O)c4cccc5cccc(c45)C3=O)CC2)c1C` (configuration not stated), for which the activation is 30.4% (inactive).

In the case of `O=C(CSc1ncnc2scc(-c3ccccc3)c12)NCc1ccc2c(c1)OCO2`, the activation was -18.5% (inactive).

Take `O=C(Nc1ccccc1)Nc1ccc(C(F)(F)F)cn1`: the activation is 4.92% (inactive).

As to `CC(=O)c1c(-c2ccccc2)c2ccccc2[nH]c1=O`, the activation is 6.99% (inactive).

As for `O=C1c2ccccc2C(=O)c2c1cccc2N1CCN(CCO)CC1`, the activation was 7.55% (inactive).

As for `O=C(Nc1sc2c(c1-c1nc3ccccc3[nH]1)CCCC2)C1CC1`, the activation is 30.3% (active).

Consider `CCCN(CC(=O)Nc1ccccc1C)C(=O)c1cc(=O)[nH]c2ccccc12`, for which the activation was -12.5% (inactive).

`O=C(NCCCN1CCN(Cc2ccccc2)CC1)C1CCN(S(=O)(=O)N2CCCC2)CC1`: the activation is 17.2% (inactive).

As to `COc1ccc2nc(NC(=O)NC3CCCCC3)sc2c1`, the activation was 42.1% (active).

As to `COC(=O)c1ccccc1NC(=O)c1ccccc1NS(C)(=O)=O`, the activation is -6.98% (inactive).

For the compound `COc1ccc(C(=O)NC2(C(F)(F)F)NC(=O)N(CCCc3ccccc3)C2=O)c(OC)c1OC` (configuration not stated), the activation is -6.73% (inactive).

With `Cc1nccn1CC(=O)N/N=C/c1ccc(O)c(O)c1`, the activation was -13.1% (inactive).

In the case of `CC(=O)NCC(O)c1ccc([N+](=O)[O-])cc1` (configuration not stated), the activation is 7.64% (inactive).

Turning to `C/C(=N/NC(=O)c1ccn(C)n1)c1ccncc1`, the activation is 9.5% (inactive).

For the compound `CC(=O)N1C(=O)/C(=C2\SC(=S)N(NC(=O)c3ccc(O)cc3)C2=O)c2ccccc21`, the activation is -3.06% (inactive).

For the compound `Cc1ccccc1/[N+]([O-])=C/c1ccncc1`, the activation is -7.27% (inactive).

With `OC(c1ccccc1)c1nccn1Cc1ccccc1` (configuration not stated), the activation is 3.61% (inactive).

On to `CCCCOc1ccc(-c2ncc(C(=O)OCC)c(N)n2)cc1`, for which the activation is -4.83% (inactive).

Consider `COc1cc(NC(=O)c2cccnc2SC)cc(OC)c1`, for which the activation is 6.08% (inactive).

As for `c1cnc(NC2C3CC4CC(C3)CC2C4)nc1` (configuration not stated), the activation was 2.83% (inactive).

Take `CC(=O)N(CCCN(C)C)c1nc2ccc(C)cc2s1`: the activation is -1.74% (inactive).

Regarding `CSc1ccc(NC(=O)/C=C/C(=O)O)cc1`, the activation is -0.23% (inactive).

As to `CCO[C@H]1OC(C(=O)N2CCN(Cc3ccccc3)CC2)=C[C@@H](c2cn(C(C)=O)c3ccccc23)[C@@H]1CCCO`, the activation is -8.85% (inactive).

For the compound `COc1ccc(C(=O)C2CCCN(Cc3ccc4nonc4c3)C2)c(C)c1` (configuration not stated), the activation is -20.8% (inactive).

Consider `Cc1nn(-c2ccccc2)c(C)c1/C=C/C(=O)OC(C)C(N)=O` (configuration not stated), for which the activation is -0.33% (inactive).
